Assay outcomes as filed in PubChem.
3T3 cytotox: kills NIH 3T3 cells; NIH 3T3 viability, CellTiter-Glo ATP luminescence, 48-72 h; Potency, µM (highest dose often 96.7 µM), for inactives: top-dose activity change, negative = cytotoxicity, hits mostly inhibitors; actives 4.3% (n = 94,000); further: nearly all actives have a fitted effect of over 55% in size
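Mouse fibroblast NIH 3T3 cells, 400 per well, received compound via pintool and were incubated for 48 or 72 hr prior to CellTiter-Glo ATP luminescence measurement.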
HEK cytotox: HEK 293 cell cytotoxicity; HEK 293 viability, ATP luminescence (CellTiter-Glo), 48-72 h; Potency, µM (top dose mostly 115 µM), for the others: top-dose activity change, negative = cytotoxicity, most hits filed as inhibitors; actives 6.6% (n = 94,000); further: nearly all actives have a fitted effect of over 60% in size
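CellTiter-Glo luminescence (cellular ATP) was read after 48 or 72 hr of compound exposure at 37 degree Celsius. Cells were HEK 293 plated at 250 cells/well.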
hNpr1 antagonist: blocks ANP-stimulated signaling of human Npr1 receptor | P16066 | HEK293 hNpr1 GloSensor cGMP, ANP-stimulated luminescence | Potency, µM (doses to about 46.3 µM), inactives show at the top dose activity change, negative = inhibition, usual class: inhibitors | actives 1.6% (n = 76,000) | AID 1347048; calls by dose curve; further: nearly all actives have a fitted effect of over 60% in size
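Compound pre-incubated 30 min at room temperature on GloSensor-loaded HEK293 cells stably carrying hNpr1 and the pGS-40F cGMP biosensor. Stimulation uses hNppA at 0.1 nM final; luminescence is taken at baseline and 20 min post-agonist.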
Luciferase inh: inhibitors of firefly (Photinus pyralis) luciferase; P08659; purified P. pyralis luciferase, luminescence, biochemical; Potency, µM (series often up to 115 µM), most hits filed as inhibitors; actives 2.5% (n = 76,000); AID 1347043; further: nearly all actives have a fitted effect of over 65% in size
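FLuc 10nM, D-luciferin 10uM, ATP 10uM, Mg acetate 10mM, Tris acetate pH 7.5, Tween/BSA; cpd qHTS; enzyme added last; CCD luminescence.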
* = called active by the depositor; i = inactive; ? = inconclusive; / = no result given; [ ] = another dose, or the depositor's remark. The list is not random: actives were taken first. Their share in the collection is about 11%. Unless noted, the call rests on the fitted dose curve; in most records, active means well fitted curve in the direction sought with a large enough effect; inconclusive means small, poorly fitted or top-dose-only effect, or another doubt; inactive means no such curve, though single readings can be large; an effect the other way counts as inactive or inconclusive. On the % scale 0 is the no-effect control and ±100 the full control effect; potency means the concentration at half of the fitted maximal effect.

SMILES	3T3 cytotox	HEK cytotox	hNpr1 antagonist	Luciferase inh
CNC(=O)C1(N2CCC[C@H]2C(=O)NC(C)C)COC1	0.4%[230 µM]	-1.4%[230 µM]	3.6%[70.6 µM]	i
COc1cccc(Nc2cnc3ccc(-c4cccc(CO)c4)nn23)c1	?	?	-16.5%[70.6 µM]	i
CN1CC(=O)N(c2ccccc2F)Cc2c(NCCc3ccccc3)ncnc21	?	44.7µM*	0.3%	i
Cc1nnc(-c2cc(-c3cccc(F)c3)ccn2)n1Cc1ccccc1	?	89.1µM*	0.9%[70.6 µM]	i
O=C(Cc1c[nH]c2ncc(-c3cccnc3)cc12)NC1CC1	70.8µM*	-18.6%[230 µM]	1.0%[70.6 µM]	i
COc1cccc(C(=O)N2CCC3(CC2)CCN(Cc2cccs2)c2ccccc2O3)c1	?	?	-5.3%	i
CCN1c2cc(C(=O)Nc3ccc(C)cc3Cl)ccc2C(=O)N2CCCCCC21 (stereo not drawn)	?	50.1µM*	-1.1%	i
CC1(C(=O)N2CCC(c3ccccc3)CC2)CCc2cnc(Nc3ccncc3)nc21 (stereo not drawn)	?	70.8µM*	?	i
COc1ccc(CNC(=O)[C@H]2O[C@H](CCN3CCN(c4ccccn4)CC3)CC[C@@H]2O)cc1	-1.3%	i	0.1%	i
COc1ccc(CN[C@H]2[C@H](O)[C@H](O)C[C@@H]2c2ccc(C(F)(F)F)cc2)cc1	28.2µM*	44.7µM*	-15.1%[70.6 µM]	i
Cn1cc(CC(=O)N2CCCc3ncc(C(=O)NCc4ccccc4)cc32)c2ccccc21	?	?	-15.6%[70.6 µM]	i
CC(C)CN(Cc1nnc2cc(-c3nc(-c4ccccc4)no3)ccn12)CC(C)C	i	i	3.7%	i
Cn1nc(C2CCCN(Cc3ccncc3F)C2)n(-c2ccccc2)c1=O (stereo not drawn)	-14.9%	-15.8%	4.6%	i
O=C(NC1CCN(c2nccc(Nc3ccccc3Cl)n2)CC1)C1CC1	28.2µM*	?	/	/
O=C(Cc1c[nH]c2ncc(-c3cccc(O)c3)cc12)N1CCOCC1	?	?	-27.1%[70.6 µM]	i
CC1(c2ccccc2)N(Cc2ccccc2C#N)C(=O)OC12CCN(C(=O)Cc1ccccn1)CC2 (stereo not drawn)	28.2µM*	2.0%	-3.6%	i
N#Cc1cccnc1-c1ccc(C(=O)N2CCC(NC(=O)c3ccncc3)CC2)cc1	-26.7%	-15.0%	/	/
CC(c1nn[nH]n1)n1cc(-c2cc3c(cc2Cl)OCO3)nn1 (stereo not drawn)	3.3%	i	0.6%	?
CCc1nc(-c2ccc(OC3CCN(C(=O)c4sc(C)nc4C)C3)cc2)no1 (stereo not drawn)	?	44.7µM*	-19.9%	i
CN1CC(=O)N(C2CCC2)Cc2c(NCc3ccccc3)ncnc21	?	?	3.0%	i
COCc1nc(C2CC(N)C2)cc(N2CCc3[nH]nc(C(=O)OC)c3C2)n1 (stereo not drawn)	-8.3%	-15.7%	1.1%	i
COc1ccc(NC(=O)Cc2c[nH]c3ncc(-c4ccccc4)cc23)cc1OC	?	89.1µM*	?	i
CCc1nc2c(c(-c3ccc(Cl)cc3)n1)CCN(Cc1ccc(C#N)cc1)CC2	?	39.8µM*	7.0%	i
CC(=O)N1CCN(C(=O)C2CCCCN2Cc2ccc(-c3ccsc3)cc2)CC1 (stereo not drawn)	-23.1%	-18.7%	/	/
CCc1noc(-c2cn(C3CCN(C(=O)c4cccc5[nH]ccc45)CC3)nn2)n1	-23.5%	?	-25.9%	i
SMILES	3T3 cytotox	HEK cytotox	hNpr1 antagonist	Luciferase inh
Cc1ccc2c(C)c(C(=O)N3C[C@@H](NS(C)(=O)=O)[C@H](C(C)C)C3)oc2c1	?	44.7µM*	0.0%	i
Cc1ccc(C2Cn3nnc(-c4nc(-c5ccccc5F)no4)c3CO2)c(C)c1 (stereo not drawn)	1.0%	8.3%	0.8%	?
O=C(Cn1nc2n(c1=O)CCCC2)Nc1cccc(Cl)c1	-4.8%	19.0%	-8.1%	i
Cc1ccc(-c2ccc3nnc(CNC(=O)c4c(F)cccc4F)n3n2)cc1	-3.8%	-29.4%	-1.2%	i
Cn1ncc2c(C(=O)NCCc3cccc(F)c3)cc(-c3ccccc3C(F)(F)F)nc21	?	39.8µM*	/	/
CC(C)(C)NC(=O)N1CCCCC1c1nc(CCOc2ccc(F)cc2)no1 (stereo not drawn)	?	?	-29.8%	i
CCc1cc(=O)n(CC(=O)N2CCN(c3ccc(F)cc3)CC2)c(N2CCOCC2)n1	?	25.1µM*	-16.4%	i
NS(=O)(=O)c1ccc(CCNC(=O)CCC2CCN(C(=O)c3ccccc3)CC2)cc1	-17.8%	-15.6%	-1.6%	i
CC(NC(=O)C1CCN(c2nccc(Nc3ccccc3Cl)n2)CC1)c1ccc(F)cc1 (stereo not drawn)	31.6µM*	39.8µM*	/	/
CC1(C)C(=O)NC(=O)N1CC(=O)N1CCCC(CCc2c(F)cccc2F)C1 (stereo not drawn)	-13.2%	-31.7%	-2.3%	i
O=C(c1ccccn1)N1CCC2(CC1)NC(=O)N(Cc1ccc(F)cc1)C2=O	i	9.1%	0.0%	i
O=C(NC1CCC(O)CC1)C1CCCN(c2nc(-c3ccccc3)nc3c2CCC3)C1 (stereo not drawn)	?	?	-2.7%	i
N#Cc1ccc(C(=O)Nc2ccc([C@H]3OCC(=O)N(C4CCOCC4)[C@@H]3CO)cc2)cc1	0.6%	-4.3%	0.0%	i
O=C(O)c1ccc(CN2CCC(Cc3cccc(C(=O)O)c3)C2)cc1 (stereo not drawn)	1.7%	i	-0.5%	i
COc1cccc(C(=O)N2CCN(c3nccc(Nc4ccccc4Cl)n3)CC2)c1	?	35.5µM*	/	/
CCc1ccc(CNC(=O)C2Cn3cccc3C(=O)N2)cc1 (stereo not drawn)	-16.2%	4.1%	-3.1%	i
O=C(NCc1ccc(F)cc1)c1cnc2n[nH]c(-c3ccccc3)c2n1	50.1µM*	?	-26.5%[70.6 µM]	i
Cc1nn2c(c1-c1ccccc1C(C)C)N(Cc1ccc(C(=O)O)s1)CCC2	?	?	-8.2%[70.6 µM]	i
CC(C)(C)OC(=O)N1CC(Nc2ccc(Cl)cc2)C1	-7.0%[138 µM]	-8.1%[172 µM]	/	/
Clc1cnccc1CN1CCNc2cc(-c3ccccc3)ncc2C1	?	?	-16.1%[70.6 µM]	28.2µM*
O=C(c1cn2cc(-c3ccccc3)sc2n1)N1CCOCC1	?	89.1µM*	/	/
O=C(NCC(F)F)C1CCCCN1Cc1ccc(-c2ccsc2)cc1 (stereo not drawn)	?	39.8µM*	/	/
COc1cccc(-c2ccc(S(=O)(=O)N3CCSCC3)cc2)n1	?	44.7µM*	-4.8%	i
COCc1nc(C2CC(NC(=O)c3nn(C)c4c3CCCC4)C2)cc(=O)[nH]1 (stereo not drawn)	-23.8%	-4.5%	-0.2%	i
CCc1nc(-c2c3n(c(=O)n(CC(=O)Nc4ccc(OC)cc4)c2=O)CCCCC3)no1	-7.0%	-0.2%	10.6%	i
